Source: PubChem (National Center for Advancing Translational Sciences (NCATS))
G9a block – inhibitors of human histone lysine methyltransferase G9a | AID 504332 | actives 8.8% (n = 350,000) | G9a H3K9 monomethylation, AlphaScreen, 2 h | Potency, µM (doses to about 102 µM), for the others: top-dose activity, negative = inhibition, usual class: inhibitors; further: potency means the concentration at half of the fitted maximal effect; on the % scale 0 is the no-effect control and ±100 the full control effect; nearly all actives have a fitted effect of over 75% in size
Target sequence (Q96KQ7 913-1193 limits assumed): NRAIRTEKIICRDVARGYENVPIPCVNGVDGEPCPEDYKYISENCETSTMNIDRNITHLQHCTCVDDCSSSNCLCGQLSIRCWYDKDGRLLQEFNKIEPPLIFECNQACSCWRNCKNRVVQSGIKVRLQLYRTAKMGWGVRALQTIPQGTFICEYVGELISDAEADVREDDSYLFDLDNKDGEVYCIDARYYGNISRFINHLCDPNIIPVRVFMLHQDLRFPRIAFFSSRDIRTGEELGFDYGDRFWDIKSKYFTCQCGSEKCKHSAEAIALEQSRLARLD
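Compounds were preincubated with 20 nM G9a for 15 min, after which biotinylated H3K9 peptide (500 nM) and SAM (20 uM) started a 2 h room-temperature reaction. Monomethylated product was quantified by antibody-based AlphaScreen chemiluminescence.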
JMJD2A Tudor inh – JMJD2A Tudor domain (human) inhibition | O75164 | AlphaScreen JMJD2A-Tudor / H3K4me3 peptide binding | Potency, µM (series often up to 114 µM), for the others: at the top dose activity change, negative = inhibition, actives largely listed as inhibitors | actives 4.4% (n = 390,000) | AID 504339; further: potency means the concentration at half of the fitted maximal effect; on the % scale 0 is the no-effect control and ±100 the full control effect; nearly all actives have a fitted effect of over 50% in size
Sfp inh – inhibitors of Bacillus subtilis Sfp phosphopantetheinyl transferase | AID 1490 | Q9F4F7 | Biochemical Sfp PPTase activity, qHTS | Potency, µM, inactives show largest response in the series, negative = inhibition, hits mostly inhibitors | actives 3.5% (n = 310,000);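 further: the enzyme is Sfp with the accession as filed and its product quenches rhodamine fluorescence; potency means the concentration at half of the fitted maximal effect; 0% = enzyme reaction without inhibitor and -100% = no enzyme wells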
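Step 1, compound plus 15 nM Sfp-PPTase, 15 min, room temperature. Step 2, add rhodamine-CoA (5 uM) and BHQ-2-YbbR (12.5 uM). Step 3, read 525/598 nm fluorescence at 0 and 30 min.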
BAZ2B inh – BAZ2B (human) inhibition; Q9UIF8; AlphaScreen BAZ2B-H3K14Ac peptide displacement; Potency, µM (series often up to 114 µM), for the others: at the top dose activity change, negative = inhibition, actives largely listed as inhibitors; actives 4.4% (n = 360,000); further: potency means the concentration at half of the fitted maximal effect; on the % scale 0 is the no-effect control and ±100 the full control effect; nearly all actives have a fitted effect of over 60% in size
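AlphaScreen displacement of biotin-H3(5-23)K14Ac peptide (50 nM final) from BAZ2B (50 nM final) in PBS pH 7.4, 0.01% Tween-20; complex preformed 30 min RT, then compounds (top 110 uM) 30 min RT, beads 20 min dark.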
HP1b binding inh – blocks HP1-beta chromodomain binding to methylated histone tails | AlphaScreen HP1-beta / biotin-H3K9me3 peptide binding | Potency, µM (highest dose often 114 µM), without a hit: at the highest dose activity change, negative = inhibition, hits mostly inhibitors | actives 0.56% (n = 390,000) | AID 540317; further: potency means the concentration at half of the fitted maximal effect; nearly all actives have a fitted effect of over 70% in size
Target sequence (P83916 whole entry, looked up): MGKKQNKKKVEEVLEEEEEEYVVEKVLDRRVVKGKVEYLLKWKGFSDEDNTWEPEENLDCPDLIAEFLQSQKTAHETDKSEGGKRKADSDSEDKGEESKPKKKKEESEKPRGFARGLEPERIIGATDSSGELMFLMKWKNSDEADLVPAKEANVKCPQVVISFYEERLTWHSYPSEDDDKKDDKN
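Compound inhibition of the preformed complex between 50 nM HP1-beta and 50 nM biotinylated H3K9me3 peptide was read by AlphaScreen. Buffer was PBS pH 7.4 with 0.01% Tween-20. Incubations ran 30 min at room temperature, with 10 ug/mL donor/acceptor beads.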
Sfp inh conf – Sfp phosphopantetheinyl transferase inhibition, confirmation. Sfp PPTase enzymatic assay, qHTS titration. shares compounds with Sfp inh. actives 79% (n = 380). Potency, µM (highest dose often 114 µM), for the others: at the top dose activity change, negative = inhibition, actives largely listed as inhibitors;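 further: potency means the concentration at half of the fitted maximal effect; plate controls were uninhibited Sfp reaction for no effect and no enzyme control for full effect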
Target sequence (Q9F4F7 whole entry, looked up): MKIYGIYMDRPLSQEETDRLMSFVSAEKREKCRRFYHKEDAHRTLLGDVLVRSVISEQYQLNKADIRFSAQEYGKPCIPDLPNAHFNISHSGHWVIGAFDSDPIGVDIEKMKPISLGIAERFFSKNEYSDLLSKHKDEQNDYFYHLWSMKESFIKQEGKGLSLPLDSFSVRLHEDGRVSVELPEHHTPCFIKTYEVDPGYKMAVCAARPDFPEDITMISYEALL
Sfp gel assay – Blocks Sfp PPTase activity, gel read-out. shares compounds with Sfp inh. AID 2707. purified Sfp, gel-based phosphopantetheinylation read-out. actives 20% (n = 210). Potency, µM, actives largely listed as inhibitors;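 active means potency below 100 µM; inconclusive means dose-dependent response but potency above 100 µM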;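 further: band intensities scaled against SCH202676 control wells before curve fitting; potency is an IC50 for inhibitors of Sfp transfer activity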
* hit, by the source's call; i = inactive; ? = inconclusive; · = no result shown; ! = not active in a repeat; [ ] = dose if it differs, or a comment. Rows were chosen to be rich in hits. Some 12% of all compounds tested hit in one or more screens of this group. Unless noted, the call rests on the fitted dose curve; in most records, active means well fitted curve in the direction sought with a large enough effect; inconclusive means small, poorly fitted or top-dose-only effect, or another doubt; inactive means no such curve, though single readings can be large; an effect the other way counts as inactive or inconclusive.

SMILES | G9a block | JMJD2A Tudor inh | Sfp inh | BAZ2B inh | HP1b binding inh | Sfp inh conf | Sfp gel assay
COc1ccc(-c2noc(CSc3nc4sc(C)c(C)c4c(=O)n3-c3ccccc3)n2)cc1 | -12%[59 µM] | -13% | 4µM* | -8% | 25% | 4.7µM* | i
COc1ccccc1NC(=O)CSc1nnc(-c2ccc(NC(C)=O)cc2)n1C | ? | 5% | -20% | ? | 40% | · | ·
Cn1ncc2c(c(SCc3ccc(Cl)cc3Cl)nn2C)c1=O | 8.9µM* | -30% | 25µM* | 0% | ? | 17µM* | ·
O=C(CSc1ccccc1)Nc1nnc(COc2ccc(Cl)cc2)s1 | 1.4µM* | 56µM* | 14µM* | 50µM* | ? | 5.9µM* | ·
OC1NC(=S)N(c2ccccc2)C1O (stereo not given) | · | 3% | 4% | -5% | 44% | · | ·
CNC(=O)c1c(NC(=O)CS(=O)(=O)c2ccc(F)cc2)sc(C)c1C | -46%[2.33 µM] | -3% | · | 4% | 15% | · | ·
COc1ccc(NC(=S)N(CCC(C)C)C2CCN(C(C)C)CC2)cc1Cl | 5µM* | -35% | 4µM* | -9% | 11% | 1.9µM* | ·
COc1ccccc1C(=O)Nc1ccnn1C1CCN(CCC(C)c2ccc(C)o2)CC1 (stereo not given) | 7.1µM* | -34% | 50µM* | -28% | -18% | 19µM* | ·
O=C(O)Cn1ncc2c1-c1ccoc1CC2 | 11µM* | 56µM* | 45µM* | ? | 18% | ? | ·
O=C(NCCCn1ccnc1)c1nn2c(C(F)(F)F)cc(-c3ccc(Br)cc3)nc2c1Cl | 50µM* | 45µM* | 1.1µM* | 50µM* | ? | ? | ·
Cc1ccc(-c2noc(-c3cc(C(C)(C)C)nn3Cc3ccccc3)n2)cc1 | · | 49% | -5% | -2% | 91% | · | ·
Cc1cc(NC(=O)CCC(=O)N(Cc2ccco2)C(C(=O)NC2CCCC2)c2ccccc2C)no1 (stereo not given) | -5%[59 µM] | -13% | 1% | -7% | 18% | · | ·
CC(Sc1nnc(COc2ccc(Cl)cc2)n1-c1ccccc1)C(=O)O (stereo not given) | 1%[0.501 µM] | -15% | 17% | -6% | 21% | · | ·
CC(=O)c1cccc(N(CC(=O)Nc2ccc(S(=O)(=O)N3CCOCC3)cc2)S(C)(=O)=O)c1 | 22% | -4% | 10% | -15% | 19% | · | ·
CN(C(=O)c1ccc2c(c1)OCO2)C1CCCCC1 | 1%[12.7 µM] | -9% | 8% | 1% | 33% | · | ·
Cc1cccc(N(C(=O)c2snc(C(N)=O)c2N)C(C(=O)NCC2CCCO2)c2ccc(N(C)C)cc2)c1 (stereo not given) | 0% | -14% | 2% | -29% | -6% | · | ·
CCCCC[C@H]1CN(CCCC)C(=O)[C@@H]1CC(=O)NCc1ccc(OC)cc1 | 20% | -4% | 13% | 2% | 48% | · | ·
Cc1sc(NC(=O)c2ccco2)c(C(c2cccnc2)N2CCN(c3ccc(F)cc3)CC2)c1C (stereo not given) | ? | ? | 0% | ? | -12% | · | ·
O=C(/C=C/c1ccccc1)Nc1cccc(S(=O)(=O)Nc2ccccc2F)c1 | 1.6µM* | 45µM* | 4µM* | 45µM* | ? | 3.7µM* | ·
CCOC(=O)c1c(C)n(O)c2ccc(Cl)cc2c1=O | ? | -16% | 35µM* | -32% | 19% | 74µM* | i
O=C(NCc1ccco1)c1cc2c(s1)CCCCC2 | -5%[59 µM] | -29% | 3.5µM* | ? | 8% | ? | ·
COc1ccc(OC)c(/C=C/C(=O)N2CCCc3ccccc32)c1 | -11%[59 µM] | ? | 2% | ? | -15% | · | ·
O=C(CSc1nc2cc([N+](=O)[O-])ccc2n1-c1ccccc1)NCc1ccc2c(c1)OCO2 | ? | -8% | 1µM* | -20% | 16% | 15µM* | ·
C#CCCCO/N=C1/C[C@@H](O)[C@@H](O)[C@@H]2[C@@H]3C(=O)N(Cc4ccccc4)C(=O)[C@H]3CC[C@H]12 | · | · | 13% | · | · | · | ·
Cc1ccc(-c2noc(CN3CCN(c4ccccc4F)CC3)n2)cc1 | -7%[59 µM] | 23% | -3% | 35% | 106% | · | ·
SMILES | G9a block | JMJD2A Tudor inh | Sfp inh | BAZ2B inh | HP1b binding inh | Sfp inh conf | Sfp gel assay
CS(=O)(=O)N1CCc2cc(C(=O)Nc3ccc(Br)cc3)ccc21 | 6% | -21% | 14% | 0% | 26% | · | ·
Cc1nc2sc3c(c2c(=O)o1)CCC3 | ? | -16% | 16µM* | -27% | 26% | ? | ?
CCOC(=O)c1ccc(NC(=S)N2CCN(CCN=CC3=C(O)CC(C)(C)CC3=O)CC2)cc1 | · | -11% | 11µM* | ? | 7% | 18% | ?
c1cncc(-c2nnc(-c3cccnc3)nn2)c1 | 8.9µM* | -25%[57.1 µM] | 40µM* | -36% | ? | 15µM* | ·
Nc1cccn2c(-c3ccc(Cl)cc3)cnc12 | 50µM* | -5%[11.4 µM] | 16µM* | 50µM* | ? | ? | ?
NC(=O)NOCc1ncc(C(F)(F)F)cc1Cl | 5%[59 µM] | 0% | -1% | 4% | 34% | · | ·
COc1ccc(NC(=O)c2cc(Cl)ccc2NC(=O)c2ccco2)c(OC)c1 | -11% | ? | 16µM* | -17% | 42% | 47µM* | i
CC(=O)/C(N=Nc1ccc(C(=O)O)cc1)=C(\C)O | -21% | 1% | 17% | -11% | 46% | · | ·
CC(C)N(CCC(=O)c1ccc2ccccc2c1)Cc1ccccc1 | 1.7µM* | 50µM* | 4µM* | 17% | -28% | 15µM* | ?
CC(=O)Nc1ccc(S(=O)(=O)NCCC(=O)NCc2ccncc2)cc1 | 11%[2.33 µM] | -2% | · | 4% | 24% | · | ·
CC(C)(O)C#Cc1ccc(C(=O)N2CCCC(CNS(=O)(=O)c3cccs3)C2)o1 (stereo not given) | 28µM* | -13% | 40µM* | -19% | 28% | 59µM* | ·
Cc1cccc(N2CCC(N3CCN(C4CCCCC4)C(CCO)C3)CC2)c1C (stereo not given) | 16µM* | -1% | 10µM* | 45µM* | 18% | -7% | i
CC(C)CC(=O)Nc1ncnc2c1C(=O)CC(C)(C)C2 | 4%[12.7 µM] | -6% | 2% | 6% | 49% | · | ·
NC(=O)c1ccccc1[N+](=O)[O-] | 1%[0.501 µM] | -5% | · | 0% | 51% | · | ·
O=C(c1ccc(-c2ccc([N+](=O)[O-])cc2)o1)N1CCCCC1 | ? | ? | 16µM* | ? | -9% | 19µM* | ?
Clc1ccc(C[n+]2csc3ccccc32)cc1 | ? | 50µM* | 4µM* | 50µM* | 23% | 8.3µM* | 2.1µM*
COc1ccc(-c2cc(-c3cccs3)c(C#N)c(SCC(=O)NCc3ccccc3)n2)cc1 | 1% | 0% | -3% | 2%[57.1 µM] | 31% | · | ·
O=C(Cn1c(=O)n(CC2CCCO2)c(=O)c2ccccc21)c1ccc(Cl)c(Cl)c1 (stereo not given) | 23%[59 µM] | -25%[57.1 µM] | 6% | 0% | -9% | · | ·
CCC(CO)[n+]1c(C)cc(/C=C2\Sc3ccccc3N2Cc2ccccc2)cc1C (stereo not given) | ? | -3% | 35µM* | 4% | 23% | 53µM* | ?
COc1ccc(CC(=O)NCC2CCCN(Cc3ccccc3Cl)C2)cc1 (stereo not given) | 15% | 7% | 19% | 7% | 28% | · | ·
